Hits are enriched below; roughly 0.63% of the tested compounds scored in any of these assays.
TSHR antagonist – blocks TSH signaling through the human TSH receptor. 330,000 compounds, 0.2% hits. AID 504810. TSHR-expressing cells, TSH-stimulated cAMP HTRF, 2 h; active compounds read low. activity change, negative = inhibition, % at 11.5 µM;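 active = activity change below a set negative limit, meaning inhibition stronger than a set level, cut at about -70% in these data; inconclusive = activity change between two set negative limits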; note: % is set by controls: 0 for no effect and ±100 for the full control effect
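Competitive HTRF cAMP read-out (cryptate anti-cAMP antibody, cAMP-d2; 30 min, room temperature) in freshly harvested TSHR cells. Compounds added before TSH at EC80 (4nM final), followed by 2 hours' incubation at 37 deg C.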
gsp agonist – gsp mutant agonism. 340,000 compounds, 0.13% hits. gsp mutant cells, cAMP HTRF, 30 min. Potency, µM (doses to about 76.9 µM), for inactives: at the highest dose activation (cAMP increase), actives largely listed as activators. AID 624287; active = well fitted activation curve with a large enough effect; inconclusive = small, poorly fitted or top-dose-only effect, or another doubt; inactive = no such curve, though single readings can be large or run the other way; cell line not stated here;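 note: phosphodiesterase inhibitor Ro 20-1724 added with compounds to block cAMP breakdown; potency is the fitted concentration of half-maximal effect; nearly all actives have a fitted effect of over 60% in size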
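Cells in DMEM/10% FBS with G418 were pretreated with compounds in DMSO plus […] (300 uM stock) for 30 min at 37C. cAMP was measured by HTRF (cAMP-d2 plus anti-cAMP antibody-K) after 30 min at room temperature.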
ASM inhibitor – inhibitors of human secretory acid sphingomyelinase; P17405; 340,000 compounds, 0.006% hits; AID 504937; placental ASM, HMU-PC fluorogenic substrate, 60 min; Potency, µM (highest dose often 57.5 µM), for the others: top-dose activity change, negative = inhibition, most hits filed as inhibitors; active = well fitted inhibition curve with a large enough effect; inconclusive = small, poorly fitted or top-dose-only effect; inactive = no such curve, though single readings can be large or run the other way; note: potency is the fitted concentration of half-maximal effect
Target sequence (P17405 47-631 limits assumed): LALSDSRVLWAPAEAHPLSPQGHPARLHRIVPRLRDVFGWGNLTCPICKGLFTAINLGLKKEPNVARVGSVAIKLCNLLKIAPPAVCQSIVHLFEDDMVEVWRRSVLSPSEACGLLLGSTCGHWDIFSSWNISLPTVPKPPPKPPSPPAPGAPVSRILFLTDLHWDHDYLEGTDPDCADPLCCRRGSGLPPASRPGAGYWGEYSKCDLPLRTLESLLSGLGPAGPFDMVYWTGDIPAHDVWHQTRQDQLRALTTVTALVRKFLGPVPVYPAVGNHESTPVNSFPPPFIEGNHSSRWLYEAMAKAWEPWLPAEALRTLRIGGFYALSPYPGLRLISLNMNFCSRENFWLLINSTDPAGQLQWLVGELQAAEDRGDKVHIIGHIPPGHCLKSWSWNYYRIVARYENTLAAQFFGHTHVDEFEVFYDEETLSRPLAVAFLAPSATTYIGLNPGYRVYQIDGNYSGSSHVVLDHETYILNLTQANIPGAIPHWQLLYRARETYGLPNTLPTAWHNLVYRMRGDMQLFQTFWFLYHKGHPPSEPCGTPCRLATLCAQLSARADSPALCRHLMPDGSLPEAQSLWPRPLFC
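Human placenta-derived ASM enzyme was preincubated with compound for 10 minutes at room temperature, then given fluorogenic substrate HMU-PC0 (9 uM final) for 60 minutes at 37 °C; a pH 10 stop preceded fluorescence reading at Ex 386/Em 447 nm.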
gsp antagonist – antagonists of gsp mutant (McCune-Albright syndrome). gsp-mutant cells, cAMP HTRF, 30 min. 340,000 compounds, 0.4% hits. Potency, µM (titrated, usually from 76.9 µM), without a hit: at the top dose activity change, negative = inhibition, usual class: inhibitors; calls by dose curve; cell line not stated here;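 note: intracellular cAMP measured with PDE inhibitor Ro 20-1724 present during compound exposure; potency is the fitted concentration of half-maximal effect; % is set by controls: 0 for no effect and ±100 for the full control effect; nearly all actives have a fitted effect of over 65% in size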
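Cells, 2000/well, grown 16–24 h in DMEM 10% FBS with 0.5 mg/ml G418, then compounds plus […] (300 uM addition stock), 30 min at 37C. cAMP read by HTRF (cAMP-d2 and anti-cAMP antibody-K in lysis buffer) after 30 min RT.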
The depositor's hits bear a star; ? = inconclusive; / = no result given; [ ] = another dose, or the depositor's remark.

SMILES	TSHR antagonist	gsp agonist	ASM inhibitor	gsp antagonist
CC(C)CN(C(=O)CSc1ncnc2ccccc12)C1CCS(=O)(=O)C1 (stereo unspecified)	2	-4%	4%	-14%
COc1ccc(N2CCN(C(C)C(=O)Nc3nnc(C)s3)CC2)cc1 (stereo unspecified)	-5	9%[15.4 µM]	3%	-5%
COc1ccc(Nc2cc(O)c3ncccc3c2)cc1	-6	/	/	/
Cc1cccc(CSc2ccc3nnc(-c4cccs4)n3n2)c1	-8	-3%	2%	-24%
CC(=O)Nc1ccc(NC(=O)C(C)OC(=O)CCCN=C2NS(=O)(=O)c3ccccc32)cc1 (stereo unspecified)	9	-50%	3%	6%
Cc1noc(C)c1COc1ccccc1C(=O)N(C)Cc1ccco1	-7	-2%	2%	12%
COC(=O)c1cnn(-c2ccc(C(=O)Nc3ccc(C(C)=O)cc3)cc2)c1N	3	/	/	/
COc1ccc(-c2nc(CN3CCN(c4ncnc5ccccc45)CC3)c(C)o2)c(OC)c1	-17	-19%	-2%	32µM*
CCOC(=O)Cn1c(=NC(=O)c2nc3ccccc3s2)sc2cc(S(N)(=O)=O)ccc21	12	-4%[15.4 µM]	/	10µM*
Cc1ccc(OCC(=O)NNc2c3ccccc3nc3ccccc23)cc1	-19	1%	-7%	28µM*
Cc1ccc(F)cc1NC(=O)COC(=O)C1CC2CCCC(C1)C2=O (stereo unspecified)	/	28%	/	/
CCOC(=O)CNC(=O)CSc1nc(-c2ccccc2)ns1	6	-16%[15.4 µM]	0%	-1%
CCS(=O)(=O)Nc1ccc(C2=NN(C(=O)c3ccco3)C(c3cccc(F)c3)C2)cc1 (stereo unspecified)	5	-17%	-8%	22µM*
Cn1c(=O)cc(SCC(=O)N2CCCC2)c2ccc(Cl)cc21	5	11µM*	-3%	-19%
O=C(NCCc1cn[nH]c1)c1ccc2oc(CCc3ccccc3)nc2c1	/	-136%	/	/
CCOC(=O)Cc1csc(SCC(=O)c2c(N)n(CC(C)C)c(=O)n(C)c2=O)n1	-31	3%	2%	11µM*
CC(C)(C)c1ccc(C(=O)CCCN2CCC(OC(c3ccccc3)c3ccccc3)CC2)cc1	-10	/	/	/
NC(=O)C1CCN(c2nc(-c3ccccc3)cs2)CC1	2	/	/	/
O=C1N/C(=N/NC(=O)c2cccc3ccccc23)S/C1=C\c1ccccc1OCc1ccccc1	19	?	0%	28µM*
O=C1c2ccccc2-c2onc3c(N4CCN(CCO)CC4)cc(N4CCN(C(=O)c5ccco5)CC4)c1c23	-9	-13%[15.4 µM]	-26%	18µM*
O=C(C1CCCCC1)N1CCN(c2ccnc3cc(Cl)ccc23)CC1	19	4%[15.4 µM]	3%	35µM*
Cc1ccccc1N1CCN(C2CCCN(C(=O)c3cnsn3)C2)CC1 (stereo unspecified)	-105*	-21%	1%	2%
COc1ccc(C(=O)NCCNc2ncc(C(F)(F)F)cc2Cl)cc1[N+](=O)[O-]	-10	15%	-15%	-11%
COc1ccc(-c2csc(NC(=O)C3CCN(c4ncnc5sc(C)c(C)c45)CC3)n2)cc1OC	-77*	8%[15.4 µM]	-13%	?
Cc1ccc(C)c(N2CCN(S(=O)(=O)c3ccc4c(c3)CC(C)N4C(=O)C3CC3)CC2)c1 (stereo unspecified)	-77*	22%	1%	5%
SMILES	TSHR antagonist	gsp agonist	ASM inhibitor	gsp antagonist
CCSC1=C(C#N)C(c2ccc(Cl)cc2)C2=C(CCCC2=O)N1 (stereo unspecified)	-7	9%	26%	45µM*
O=C(COC(=O)c1ccc(O)cc1O)Nc1cc(-c2ccccc2)nn1-c1ccccc1	-17	-10%[15.4 µM]	?	35µM*
Cc1ccc(C(=O)NCCNc2ncc(C(F)(F)F)cc2Cl)cc1[N+](=O)[O-]	-113*	12%	-8%	-3%
CN(C)S(=O)(=O)c1ccc2c(c1)/C(=C/c1cc3c([nH]1)CCCC3)C(=O)N2	-25	/	?	10µM*
Cc1cccc(N2CCN(S(=O)(=O)c3ccc4c(c3)CC(C)N4C(=O)C3CC3)CC2)c1C (stereo unspecified)	-1	-6%	0%	-3%
CCC(C)NC(=O)CSc1ccc(S(=O)(=O)N(C)C2CCCCC2)cn1 (stereo unspecified)	-5	3%	-2%	-7%
N=C(N)c1ccc(OCCCCCOc2ccc(C(=N)N)cc2)cc1 (tested in a mixture with another compound)	-15	/	/	/
Cn1c(SCC(=O)Nc2ccc(NC(=O)c3ccccc3F)cc2)nnc1-c1ccncc1	-4	6%[15.4 µM]	1%	50µM*

Screening results from PubChem BioAssay.
